Test [1] is described as follows: small molecules captured by biotinylated probe aFSTL3 – biochemical, small-molecule microarray, fluorescence 635/667, stem cell growth factor project, primary screen (AID 1064).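 Further: measures binding of the biotinylated anti-FSTL3 antibody to printed compounds.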 Particulars: higher = more signal.
Test [2] can be described thus: binders from COS7 lysate, DM2A8 probe, primary screen, torsin A project, cell lysate, small-molecule microarray, fluorescence 635/667 (AID 1065). Particulars: higher = more signal, COS7 lysate expressing mutant human TOR1A.
A short description of test [3]: small molecules captured by biotinylated probe aFGF2 – biochemical, small-molecule microarray, fluorescence 635/667, stem cell growth factor project, primary screen (AID 1067).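 Further: measures binding of biotinylated aFGF2 protein to printed compounds on slides; z-score merges feature fluorescence and signal-to-noise across triplicate slides.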 Particulars: higher = more signal.
Test [4] is described as follows: small molecules captured by biotinylated probe aFGF10 – biochemical, small-molecule microarray, fluorescence 635/667, stem cell growth factor project, primary screen (AID 1071).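 Further: score merges 667 nm spot intensity and signal to noise from triplicate slides.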 Particulars: higher = more signal.
Test [5] deals with Neurogenic locus notch homolog protein 2 (Homo sapiens) (UniProt Q04721). The test can be described thus: small molecules binding Notch2 protein – biochemical, small-molecule microarray, 635 nm fluorescence, stem cell growth factors, primary screen (AID 1073). Particulars: higher = more signal.
Chain of Neurogenic locus notch homolog protein 2 (Homo sapiens) (Q04721 whole entry, looked up, canonical isoform): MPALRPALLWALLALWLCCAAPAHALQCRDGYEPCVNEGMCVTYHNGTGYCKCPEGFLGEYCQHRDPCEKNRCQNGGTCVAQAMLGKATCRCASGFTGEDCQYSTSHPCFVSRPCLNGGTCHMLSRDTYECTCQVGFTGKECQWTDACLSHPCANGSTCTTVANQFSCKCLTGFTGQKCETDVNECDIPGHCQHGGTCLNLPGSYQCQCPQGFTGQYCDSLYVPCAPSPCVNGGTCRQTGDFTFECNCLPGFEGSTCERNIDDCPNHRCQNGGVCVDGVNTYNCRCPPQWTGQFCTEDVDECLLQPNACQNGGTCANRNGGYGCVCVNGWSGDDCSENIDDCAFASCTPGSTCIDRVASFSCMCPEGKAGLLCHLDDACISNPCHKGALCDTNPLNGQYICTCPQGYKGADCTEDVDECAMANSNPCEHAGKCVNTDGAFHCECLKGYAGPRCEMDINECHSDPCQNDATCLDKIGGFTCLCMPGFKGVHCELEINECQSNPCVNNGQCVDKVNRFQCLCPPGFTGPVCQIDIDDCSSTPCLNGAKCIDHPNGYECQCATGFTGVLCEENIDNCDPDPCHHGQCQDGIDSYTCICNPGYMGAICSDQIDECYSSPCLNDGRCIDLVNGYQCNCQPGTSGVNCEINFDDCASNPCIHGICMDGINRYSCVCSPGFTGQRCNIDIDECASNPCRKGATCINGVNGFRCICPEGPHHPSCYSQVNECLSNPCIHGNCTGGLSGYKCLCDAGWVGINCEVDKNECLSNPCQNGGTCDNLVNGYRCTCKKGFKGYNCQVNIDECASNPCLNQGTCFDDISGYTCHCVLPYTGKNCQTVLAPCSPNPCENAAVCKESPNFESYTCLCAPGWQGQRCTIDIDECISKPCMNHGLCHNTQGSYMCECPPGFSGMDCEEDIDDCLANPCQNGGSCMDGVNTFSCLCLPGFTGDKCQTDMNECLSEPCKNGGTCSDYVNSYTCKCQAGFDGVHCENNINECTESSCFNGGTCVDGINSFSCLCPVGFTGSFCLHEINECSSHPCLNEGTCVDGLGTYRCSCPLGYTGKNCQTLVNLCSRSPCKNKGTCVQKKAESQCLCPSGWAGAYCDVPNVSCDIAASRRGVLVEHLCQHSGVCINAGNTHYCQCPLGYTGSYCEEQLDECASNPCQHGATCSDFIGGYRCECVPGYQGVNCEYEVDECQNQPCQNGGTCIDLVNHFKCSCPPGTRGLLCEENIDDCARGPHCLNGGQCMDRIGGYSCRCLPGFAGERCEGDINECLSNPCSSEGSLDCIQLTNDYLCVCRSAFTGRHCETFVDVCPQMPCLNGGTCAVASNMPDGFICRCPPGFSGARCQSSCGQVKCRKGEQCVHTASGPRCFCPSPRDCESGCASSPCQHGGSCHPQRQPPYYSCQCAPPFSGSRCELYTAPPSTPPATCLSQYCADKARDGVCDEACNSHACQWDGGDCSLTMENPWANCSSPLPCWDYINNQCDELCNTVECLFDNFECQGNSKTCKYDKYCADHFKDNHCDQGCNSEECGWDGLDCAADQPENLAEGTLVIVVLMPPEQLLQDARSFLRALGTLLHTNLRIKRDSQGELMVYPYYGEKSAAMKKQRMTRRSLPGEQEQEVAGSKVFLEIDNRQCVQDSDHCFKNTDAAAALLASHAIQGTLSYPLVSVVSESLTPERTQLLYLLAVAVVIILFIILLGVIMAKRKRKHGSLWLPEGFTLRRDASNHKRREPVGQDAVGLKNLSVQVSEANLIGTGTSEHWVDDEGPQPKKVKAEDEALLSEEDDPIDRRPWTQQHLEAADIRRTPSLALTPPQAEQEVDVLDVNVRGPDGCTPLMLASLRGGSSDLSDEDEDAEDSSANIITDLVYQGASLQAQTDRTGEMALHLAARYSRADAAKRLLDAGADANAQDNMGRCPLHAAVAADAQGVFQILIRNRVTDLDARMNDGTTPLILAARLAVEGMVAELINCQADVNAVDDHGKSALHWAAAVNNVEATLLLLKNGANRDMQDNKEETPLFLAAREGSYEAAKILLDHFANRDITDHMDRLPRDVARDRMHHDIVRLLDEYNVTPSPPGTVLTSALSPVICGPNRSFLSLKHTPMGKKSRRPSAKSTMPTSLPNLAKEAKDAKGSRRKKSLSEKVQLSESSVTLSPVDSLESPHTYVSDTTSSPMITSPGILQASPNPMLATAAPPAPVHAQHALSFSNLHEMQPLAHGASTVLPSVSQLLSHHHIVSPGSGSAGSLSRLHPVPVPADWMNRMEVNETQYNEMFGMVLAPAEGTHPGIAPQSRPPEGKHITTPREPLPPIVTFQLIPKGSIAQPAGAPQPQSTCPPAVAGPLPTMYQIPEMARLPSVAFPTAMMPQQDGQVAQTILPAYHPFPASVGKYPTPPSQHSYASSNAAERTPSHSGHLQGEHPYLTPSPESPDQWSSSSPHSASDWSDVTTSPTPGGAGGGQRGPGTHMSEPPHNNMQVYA
Test [6] addresses Pro-neuregulin-1, membrane-bound isoform (Homo sapiens) (UniProt Q02297). The test can be described thus: small molecules binding neuregulin-1 protein – biochemical, small-molecule microarray, fluorescence 635/667, psychiatric disease protein project, primary screen (AID 1075).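 Further: score combines 667 nm spot fluorescence with signal to noise.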 Particulars: NRG1 binding, 635 nm fluorescence, higher = more signal.
The test system of test [7] is Neuregulin-1 EGF-like domain. The test can be described thus: small molecules binding NRG1 EGF domain – biochemical, small-molecule microarray, 635 nm fluorescence, primary screen (AID 1081).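 Further: binding of the protein to compounds printed on small-molecule microarray slides.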 To be noted: higher = more signal.
Test [8] in a line: FRG1 expression reporter modulators in myotubes – cell-based, C2C12 myotubes, firefly/Renilla luciferase, luminescence, FRG1 inhibition for FSHD, primary screen (AID 1084). To be noted: FRG1 promoter luciferase, higher = more signal, called active from +8 up or from −8 down.
Test [9] is described as follows: small molecules captured by biotinylated probe aFST – biochemical, small-molecule microarray, fluorescence 635/667, stem cell growth factor project, primary screen (AID 1086).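 Further: score merges 667 nm fluorescence with signal-to-noise of each printed compound spot.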 Particulars: higher = more signal.
Test [10] is described as follows: binders of probe aHhip on microarray, primary screen, stem cell growth factor project, biochemical, small-molecule microarray, fluorescence 635/667 (AID 1087).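 Further: score merges spot fluorescence at 667nm with spot signal to noise ratio.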 Particulars: higher = more signal.
Test [11] relates to PRMT1 (protein arginine N-methyltransferase 1). The test can be described thus: small molecules binding arginine methyltransferase PRMT1 – biochemical, small-molecule microarray, 635 nm fluorescence, primary screen (AID 1088).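 Further: binding of Prmt1 protein to compounds spotted on small-molecule microarray slides.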 To be noted: higher = more signal.
Test [12] can be described thus: growth effects on S. cerevisiae YJM789 – YJM789 clinical isolate, OD600, 24 h, basal, primary screen (AID 1089).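 Further: growth of clinical yeast isolate S. cerevisiae YJM 789 seeded 1000 cells per well; test concentration not given here.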 Particulars: higher = more signal, called active from +8 up or from −8 down.
Test [13] in a line: S. pombe growth modifiers, basal conditions – strain 972, OD600, 24 h, no modulator, primary screen (AID 1090).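 Further: basal condition with compound alone and no growth modifier present; test concentration not given here.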 To be noted: S. pombe 972 growth, higher = more signal, called active from +8 up or from −8 down.
A short description of test [14]: budding yeast growth modifiers under rapamycin – strain BY4716, OD600, 96 h, primary screen (AID 1091). Further: test concentration not given here. Particulars: S. cerevisiae BY4716 + rapamycin, higher = more signal, called active from +8 up or from −8 down.
For test [15], the target named is Torsin-1A-interacting protein 2 (Homo sapiens) (UniProt Q8NFQ8). Kind of test: small molecules binding lysate-expressed LULL1 – cell lysate, human LULL1 lysate, 635/667 nm fluorescence, primary screen (AID 1092).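 Further: probe is lysate of COS7 cells overexpressing human LULL1; score merges per-feature 667 nm fluorescence with signal-to-noise.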 Particulars: small-molecule microarray, hLULL1 lysate binding, 635 nm fluorescence; higher = more signal.
Chain of Torsin-1A-interacting protein 2 (Homo sapiens) (Q8NFQ8 whole entry, looked up): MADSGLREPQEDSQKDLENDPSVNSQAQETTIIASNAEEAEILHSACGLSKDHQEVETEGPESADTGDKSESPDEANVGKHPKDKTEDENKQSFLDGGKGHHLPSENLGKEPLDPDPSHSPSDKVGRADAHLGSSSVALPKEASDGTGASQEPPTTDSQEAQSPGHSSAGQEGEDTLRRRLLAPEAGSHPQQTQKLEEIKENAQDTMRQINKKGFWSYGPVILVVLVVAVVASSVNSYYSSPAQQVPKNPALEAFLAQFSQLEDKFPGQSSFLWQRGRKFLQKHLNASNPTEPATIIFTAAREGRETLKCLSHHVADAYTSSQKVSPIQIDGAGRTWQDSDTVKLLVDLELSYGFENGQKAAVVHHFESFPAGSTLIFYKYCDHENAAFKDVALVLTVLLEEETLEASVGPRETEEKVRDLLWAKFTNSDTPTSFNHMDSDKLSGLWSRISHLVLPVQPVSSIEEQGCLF
A short description of test [16]: optical density change of DRC41 E. coli – strain DRC41, OD650, 24 h, E. coli filamentation project, primary screen (AID 1093).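 Further: MC1000 strain lacking acrAB efflux and sulA so SOS filamentation is blocked; test concentration not given here.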 To be noted: E. coli DRC41 growth, higher = more signal, called active from +8 up or from −8 down.
Test [17] can be described thus: probe aLefty2 binding to arrayed compounds – biochemical, biotinylated probe, 635/667 nm fluorescence, primary screen (AID 1094).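 Further: score merges spot fluorescence near 667 nm with spot signal-to-noise ratio.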 To be noted: small-molecule microarray, higher = more signal.
The subject of test [18] is Noggin (protein binding on small-molecule microarray). Kind of test: small molecules binding Noggin protein – biochemical, 635/667 nm fluorescence, primary screen (AID 1095).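 Further: score merges 667 nm feature fluorescence with signal to noise over triplicate slides.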 To be noted: 635 nm fluorescence, higher = more signal.
The target in test [19] is Neurogenic locus notch homolog protein 3 (Homo sapiens) (UniProt Q9UM47). Kind of test: small molecules binding NOTCH3 protein – biochemical, 635/667 nm fluorescence, primary screen (AID 1096). Particulars: small-molecule microarray, 635 nm fluorescence, higher = more signal.
Test [20] in a line: probe aEGFR binding to arrayed compounds – biochemical, biotinylated probe, 635/667 nm fluorescence, primary screen (AID 1097).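 Further: probe is a biotinylated anti-EGFR antibody binding compounds printed on slides; score combines fluorescence near 667 nm and signal to noise of each spot.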 Particulars: small-molecule microarray, higher = more signal.

The source of these data is PubChem BioAssay.

Activity calls are given as the source filed them.

Chain of Pro-neuregulin-1, membrane-bound isoform (Homo sapiens) (Q02297 whole entry, looked up, the tested form may be a part, canonical isoform): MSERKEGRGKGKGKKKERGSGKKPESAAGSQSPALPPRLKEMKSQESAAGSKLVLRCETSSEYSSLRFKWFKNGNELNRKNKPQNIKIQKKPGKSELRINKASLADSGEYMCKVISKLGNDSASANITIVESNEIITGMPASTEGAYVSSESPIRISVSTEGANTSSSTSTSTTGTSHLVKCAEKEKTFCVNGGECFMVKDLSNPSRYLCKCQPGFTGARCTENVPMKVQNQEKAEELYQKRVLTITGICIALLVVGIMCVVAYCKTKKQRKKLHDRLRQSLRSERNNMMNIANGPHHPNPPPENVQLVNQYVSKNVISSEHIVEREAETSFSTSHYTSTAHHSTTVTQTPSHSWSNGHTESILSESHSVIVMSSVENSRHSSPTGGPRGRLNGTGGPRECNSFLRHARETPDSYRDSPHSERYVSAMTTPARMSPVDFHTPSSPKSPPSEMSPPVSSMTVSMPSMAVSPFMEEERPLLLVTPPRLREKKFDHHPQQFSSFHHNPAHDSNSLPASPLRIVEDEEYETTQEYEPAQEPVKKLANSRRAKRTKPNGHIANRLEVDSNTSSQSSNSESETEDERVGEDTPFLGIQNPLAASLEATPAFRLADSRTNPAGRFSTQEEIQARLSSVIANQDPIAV

As to `C=C(C)C1C(=C)CN([C@H](CO)c2ccccc2)C1=O` (stereo not given in full), the composite z-score in test [1] was 0.172; in test [2], -0.605; in [3] it was -0.132; in [4], -0.205; in test [5], -0.725; in test [6], -0.461. In addition, the composite z-score in [7] was -0.708; in test [9] it was -0.0839; in [10] it was -0.0296; in test [11], 0.0584; in [15], 1.62; in test [17] it was -0.0757. In addition, the composite z-score in test [18] was 0.245; in test [19], 0.0316; in test [20], -0.18. For the same molecule, the z-score in test [8] is 0.0392 (inactive); in test [12], -0.329 (inactive); in test [13], -0.635 (inactive); in test [14] it was -1.97 (inactive); in test [16] it was -0.233 (inactive).

Consider `CC(C)(C)C(=O)N[C@@H](c1ccc(Cl)cc1)[C@]1(C)C[C@H]1C1CCCCC1`, for which the composite z-score came to 1.05 in [1]; 0.845 in test [2]; 0.282 in [3]; 0.57 in [4]; 1.51 in test [5]; 2.09 in test [6]. Further, the composite z-score in [7] worked out at 1.19; in [9], 1.47; in test [10], 0.0053; in [11] it was 1.05; in test [15], 3.61; in [17], 0.43. Further, the composite z-score in test [18] was -0.486; in test [19], 1.05; in test [20], 0.106. Also, the z-score in [8] was -1.52 (inactive); in test [12], 0.553 (inactive); in [13], 0.613 (inactive); in test [14], -0.104 (inactive); in [16], -0.21 (inactive).

As to `CN1C(=O)C2C=CC(C(O)c3ccccc3)N(Nc3ccccc3)C2C1=O` (stereo not given), the composite z-score was 0.527 in [1]; -0.214 in [2]; 0.0444 in test [3]; -1.06 in test [4]; -0.0125 in test [5]; 0.151 in test [6]. In addition, the composite z-score in test [7] is 0.547; in test [9], 0.261; in [10] it was -0.301; in test [11] it was 0.47; in [15], 2.71; in [17], 0.0105. The composite z-score in test [18] was -1.09; in [19], -0.557; in [20] it was -0.0828. The z-score is 0.527 (inactive) in test [8]; -0.124 (inactive) in test [12]; 0.807 (inactive) in [13]; 0.646 (inactive) in test [14]; -1.79 (inactive) in [16].

Regarding `CCC(CC)C(O)C1C=CC2C(=O)N(C)C(=O)C2N1Nc1ccccc1` (stereo not given), the composite z-score came to 0.53 in [1]; 0.219 in test [2]; 0.117 in test [3]; 0.258 in test [4]; 1.47 in test [5]; 1.47 in test [6]. Moreover, the composite z-score was 0.816 in test [7]; 0.876 in test [9]; -0.134 in [10]; 1.02 in test [11]; 3.07 in [15]; -0.0321 in test [17]. Further, the composite z-score in [18] was -0.0929; in test [19], 1.06; in test [20] it was -0.0828. The z-score is 1.97 (inactive) in test [8]; -0.0298 (inactive) in test [12]; -0.575 (inactive) in test [13]; 0.0024 (inactive) in [14]; 0.103 (inactive) in [16].

As to `CC1(C)[C@@H]2CC(C(O)C3C=CC4C(=O)N(c5ccccc5)C(=O)C4N3Nc3ccccc3)=C[C@H]1C2` (stereo not given in full), the composite z-score in test [1] is 0.11; in test [2] it was -0.6; in [3], 0.062; in test [4] it was 0.45; in test [5] it was 1.03; in test [6], 1.15. The composite z-score in [7] was 0.886; in [9] it was 0.889; in [10], 0.142; in test [11], -0.0035; in [15], 2.58; in [17], -0.0008. In addition, the composite z-score in test [18] was -0.161; in test [19], 0.367; in [20], -0.0431. The z-score in [8] is -0.559 (inactive); in test [12] it was -0.4 (inactive); in test [13] it was 0.286 (inactive); in test [14], -0.136 (inactive); in [16] it was -0.936 (inactive).
